Results on 29 compounds are retold here after ChEMBL document CHEMBL4513216, “Probing the Open Global Health Chemical Diversity Library for Multistage-Active Starting Points for Next-Generation Antimalarials” (ACS Infect Dis, 2020).

In all, about 68,000 compounds went through this assay and about 2,700 (4%) showed an effect of 50% or more. This is one part of a sample in which strong results are shown more often than they occur.

For this test, the system named is Plasmodium berghei. Kind of test: Screen against P. berghei liver stage (PbLuc), transformed with Luciferase, at 2uM. Format: functional, HepG2. To be noted: tested at 2 uM.
Take `O=C(Cn1cccn1)NCC1CCCN(Cc2ccccc2)C1` (centres undefined): the INHIBITION is 81.59%. Take `CCOCC(=O)N1CCC(Oc2ccc(Cl)cn2)CC1`: the INHIBITION is recorded as -4.69%. With `Cc1noc(C)c1C(=O)NCCN1CCOCC1`, the INHIBITION came out at 63.46%. Under `CCc1nnc(Nc2cc(C)nc(C3CCN(c4ncccn4)C3)n2)s1` (centres undefined) stands -10.89%.

In the case of `CC(=O)N1Cc2ccccc2C[C@H]1C(=O)N(C)Cc1ccccn1`, the INHIBITION is listed as 58.12%. Under `CS(=O)(=O)c1cccc(S(=O)(=O)NC(=O)CC2CCCCC2)c1` stands -20.19%.

For `CCc1csc(NC(=O)NCc2ccccn2)n1`, the INHIBITION is recorded as 29.32%.

`COc1ccc(CNC(C)c2ccc3[nH]c(=O)[nH]c3c2)cc1` (centres undefined): the INHIBITION is 3.9%. Under `COc1c(CNC2CCC(O)CC2)c(C(C)C)nn1C` (centres undefined) stands 11.2%. Under `CNc1cncc(C2CCCN2S(=O)(=O)c2ccccc2F)n1` (centres undefined) stands 29.89%; under `Cc1nc(CO[C@@H]2CN(Cc3cccnc3)[C@@H]3COC[C@@H]32)cs1`, 55.66%.

With `Cc1nc(CC(=O)N2CCc3nc(-c4cnccn4)nc(O)c3C2)cs1`, the INHIBITION is recorded as 34.9%. Under `O=C(CC1CCCC1)N1CCOC(c2nc(-c3ncccn3)no2)C1` (centres undefined) stands 57.82%.

Regarding `COc1ncccc1C(=O)N1CCn2c(COCC3CC3)cnc2C1C` (centres undefined), the INHIBITION came to 30.38%.

Take `CCc1noc(C(C)N2CCN(Cc3cnc(C)cn3)CC2)n1` (centres undefined): the INHIBITION is on record as -1.29%. Consider `Cc1ccc(C(=O)N2CCN(C)C3(CCC(=O)N(C)CC3)C2)c(F)c1` (centres undefined), for which the INHIBITION is recorded as 18.22%. On to `Cc1noc(C2CCN(C(=O)CCc3ccccn3)CC2)n1`, for which the INHIBITION was found to be 9.36%. Consider `CN(C)S(=O)(=O)N1CCCC(c2ccncn2)C1` (centres undefined), for which the INHIBITION was 31.98%.

Consider `CN(Cc1cccc(Cl)c1)S(=O)(=O)N1CCOCC1`, for which the INHIBITION is 50.74%.

For the compound `COc1c(C2CCCN2C(=O)c2sc(C)nc2C)c(C)nn1C` (centres undefined), the INHIBITION stood at -37.68%. Under `Cc1nn(Cc2ccc(C(=O)NCCCN3CCCC3=O)o2)c(C)c1Cl` stands 26.37%. Under `Cc1nc(C)n(CC2CCCN(Cc3cccc(F)c3F)C2)n1` (centres undefined) stands 2.18%.

As to `CN1CCN(CC[C@@H]2CC[C@H](O)[C@@H](C(=O)Nc3ccccc3)O2)CC1`, the INHIBITION was found to be 29.85%.

For `Cc1ccc(N2C[C@H]3OCC[C@H]3[C@H](C(=O)NCC3CC3)C2)nn1`, the INHIBITION was determined as -11.4%. For the compound `CC(C)[C@@H](CO)Nc1cc(-c2cn[nH]c2)ncn1`, the INHIBITION turned out to be 21.81%. Regarding `CCC1(c2ccc(NS(=O)(=O)c3cccs3)cc2)CCC(=O)NC1=O` (centres undefined), the INHIBITION stood at -13.33%. On to `Cc1nc(N(Cc2ccncc2)CC2CCCO2)c2ccsc2n1` (centres undefined), for which the INHIBITION is reported as -59.39%.

Turning to `CC(C)NC(=O)CN1CCC(c2cccc(F)c2)C1` (centres undefined), the INHIBITION is 28.33%.

As for `Cc1cc(NCc2ccccc2CN2CCCCC2)n2ncnc2n1`, the INHIBITION is given as -1.87%.
